From PubChem BioAssay
ELG1 repair inh – blocks ELG1-dependent DNA repair in HEK293T cells. HEK293T ELG1-luciferase reporter, luminescence, 16 h; DNA damage induced by 5-fluorouridine. AID 504467. 330,000 compounds, 2.3% hits. Potency, µM (doses to about 46.1 µM), actives largely listed as inhibitors; also: nearly all actives have a fitted effect of over 55% in size
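In this reporter screen, reduction of luminescence relative to DMSO vehicle indicated activity. Compounds and 5-fluorouridine were added together to 2,000 cells per well, incubated for 16 hr at 37 °C, then developed with ONE-Glo.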
VP16 counter – counter-screen for ROR gamma inhibitors: Gal4-VP16 reporter | Drosophila S2 Gal4-VP16 UAS-luciferase, luminescence, 20 h | Potency, µM (titrated, usually from 53.6 µM), usual class: inhibitors | 310,000 compounds, 3.5% hits | AID 2546;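 also: Gal4-VP16 expression switched on by copper sulfate through the metallothionein promoter; nearly all actives have a fitted effect of over 50% in size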
RORg inh – inhibitors of mouse ROR gamma transcriptional activity; P51450; Drosophila S2 Gal4-RORgamma UAS-luciferase reporter, 20 h; Potency, µM (doses to about 53.6 µM), actives largely listed as inhibitors; 310,000 compounds, 5.4% hits; AID 2551; also: nearly all actives have a fitted effect of over 60% in size
Target sequence (P51450 whole entry, looked up, the tested form may be a part): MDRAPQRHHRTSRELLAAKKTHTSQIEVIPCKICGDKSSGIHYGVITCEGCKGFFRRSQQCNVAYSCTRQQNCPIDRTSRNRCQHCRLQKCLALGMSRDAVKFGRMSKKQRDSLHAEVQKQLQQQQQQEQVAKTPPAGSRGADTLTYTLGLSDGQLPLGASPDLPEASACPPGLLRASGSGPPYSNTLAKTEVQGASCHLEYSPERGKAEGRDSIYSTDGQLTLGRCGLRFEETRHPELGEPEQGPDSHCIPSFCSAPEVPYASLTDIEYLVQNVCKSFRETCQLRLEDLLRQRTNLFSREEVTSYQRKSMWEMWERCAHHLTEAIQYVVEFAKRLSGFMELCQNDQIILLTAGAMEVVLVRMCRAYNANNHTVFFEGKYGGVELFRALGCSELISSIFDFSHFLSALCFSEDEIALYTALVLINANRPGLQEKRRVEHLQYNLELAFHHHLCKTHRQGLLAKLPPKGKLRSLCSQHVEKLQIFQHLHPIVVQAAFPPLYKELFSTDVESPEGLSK
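Schneider cells (Drosophila), stable Gal4 DBD–ROR gamma + UAS-luc; 1 hr cmpd preincubation; Cu2+ induction 700 uM final; 20 hr ambient; luminescence.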
IL1B secr inh – inflammasome signaling inhibition, IL-1 beta readout; THP-1 LPS/ATP IL-1B secretion, AlphaLISA, 16 h; stronger effect = lower value; activity change, % at 57.5 µM; 360,000 compounds, 4.7% hits; AID 743279; in the data active = activity change below about -50%; inconclusive = mostly about -30% to -49%
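THP-1 cells pretreated 1 hr with compounds (up to 57.5 uM final), then stimulated with LPS (250 ng/mL final) plus ATP (1.25 mM final); secreted IL-1B measured by AlphaLISA after 16 hr, decreased signal indicating inhibition.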
TDP1 cell CPT – DT40-hTDP1 cell growth loss with CPT; chicken DT40 Tdp1-/-;hTDP1 cells + 20 nM CPT, ATP luminescence, 48 h; Potency, µM (top dose mostly 46.2 µM), usual class: inhibitors; 420,000 compounds, 12% hits; also: nearly all actives have a fitted effect of over 55% in size
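Cell growth measured by CellTiter-Glo luminescence after a minimum 48 h, 37 C compound exposure with 20 nM CPT in Tdp1-knockout DT40 cells stably expressing hTDP1, seeded 400/well; qHTS titration format.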
DT40 TDP1 no CPT – qHTS for Inhibitors of human tyrosyl-DNA phosphodiesterase 1 (TDP1): qHTS in cells in absence of CPT; DT40 Tdp1-/- hTDP1 cells, no CPT, ATP luminescence, 48 h; Potency, µM (doses to about 46.2 µM), most hits filed as inhibitors; 420,000 compounds, 15% hits; AID 686978, 2013; also: nearly all actives have a fitted effect of over 55% in size
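A cellular qHTS used chicken DT40 cells lacking endogenous Tdp1 but carrying stably transfected human TDP1. Compounds were applied without camptothecin, and cell growth kinetics were judged by ATP-dependent luminescence after ≥48 hr.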
A number is an active result; 0 = inactive; ? = inconclusive; - = no result shown; [ ] = dose if it differs, or a comment. Hits are enriched below; roughly 21% of the tested compounds scored in any of these assays. Unless noted, calls follow the shape of the dose curve; as a rule, active = well fitted curve in the direction sought with a large enough effect; inconclusive = small, poorly fitted or top-dose-only effect, or another doubt; inactive = no such curve, though single readings can be large; an effect the other way counts as inactive or inconclusive.

SMILES	ELG1 repair inh	VP16 counter	RORg inh	IL1B secr inh	TDP1 cell CPT	DT40 TDP1 no CPT
Cc1ccc(-n2ncc3c(NCc4cccnc4)ncnc32)c(C)c1	0	17.8µM	?	0	16.4µM	5.17µM
CCOC(=O)c1scc(-c2ccc(C)cc2)c1S(=O)(=O)Nc1ccc(OC)c(Cl)c1	-	-	-	-	16µM	15µM
Cc1ccc(/C=c2\sc3nc(-c4cccnc4)nn3c2=O)cc1	0	0	0	0	?	29.1µM
c1ccc(CSC2=NNC(c3ccccn3)S2)cc1 (stereo not drawn)	?	0	0	0	0.0058µM	0.16µM
Cc1ccc(C)c(S(=O)(=O)Nc2ccc3sc(C)nc3c2)c1	?	0	0	0	?	?
Cc1ccccc1S(=O)(=O)N1C[C@H]2CON(C)[C@H]2C[C@H]1c1cccc(N2CCOCC2)c1	-	-	-	0	0	0
Cc1oc(-c2ccccc2F)nc1CN1CCC(C(=O)NCc2cccnc2)CC1	0	0	0	0	0	0
Cn1c(N2CCN(c3ccccn3)CC2)nc2c1c(=O)n(Cc1ccc(Cl)cc1)c(=O)n2C	16µM	0	0	0	16µM	?
CN1CCN(c2nc(-c3ccccc3)nc3c2oc2ccccc23)CC1	0	0	0	0	?	?
O=C(Nc1nnc(-c2ccc(F)cc2)o1)c1ccc(S(=O)(=O)N2CCOCC2)cc1	7.3µM	0.71µM	0.63µM	0	3.3µM	2.9µM
Cc1ccccc1-c1cc(C(=O)N2CCCC2)c2ccccc2n1	0	-	-	0	0	?
CC12CCC(=O)C=C1CCC1C2CCC2(C)C(c3csc(N)n3)CCC12 (stereo not drawn)	-	-	-	-82.0	5.8µM	5.8µM
COc1ccc(Cl)cc1NC(=O)c1ccc2c(SCC(=O)O)c3c(nc2c1)CCCC3	0	0	?	?	0	0
O=C(NC(=S)NCC1CCCO1)c1ccc(Cl)cc1 (stereo not drawn)	?	?	11.2µM	0	?	?
CCOC(=O)N1CCN(C(=O)C[C@@H]2C[C@@]3(C(=O)OCC)CCCC=C3N(Cc3ccc(Cl)cc3Cl)C2=O)CC1	-	-	-	0	21µM	23µM
Cc1ccc(OCC(=O)Nc2ccncc2)cc1C	-	-	-	0	?	?
Cc1cccc(Cc2c(C)nc3nc(SCC(=O)NCc4ccccc4)nn3c2C)c1	-	-	-	-	21µM	?
CC1CCCN(CCCNC(=O)c2ccc3c(c2)N(Cc2cccc(Cl)c2)C(=O)c2ccccc2S3(=O)=O)C1 (stereo not drawn)	-	-	-	-	6.51µM	5.8µM
COCCN(Cc1cc2cc3c(cc2nc1Cl)OCO3)C(=O)Nc1ccc(OC)cc1	0	0	0[10 µM]	0	?	10µM
Cc1c(NC(=S)NC(C)(C)C)c(=O)n(-c2ccccc2)n1C	0	0	0	0	0	0
CN(C)CCNC(=O)c1ccc(-n2c(-c3ccccc3)cc3c2CCCC3)cc1	-	-	-	-	?	16µM
C[C@H](CO)N1C[C@H](C)[C@@H](CN(C)Cc2ccc3c(c2)OCCN3C)OCc2cnnn2CCCC1=O	-	-	-	0	?	0
CC(=O)OCC1=C[C@@H]2OC(=O)C3=CO[C@@H](O[C@@H]4O[C@H](CO)[C@@H](O)[C@H](O)[C@H]4O)[C@H]1[C@@H]32	0	-	-	0	0	0
CCC(=O)Nc1nnc(-c2ccco2)o1	0	0	?	0	0	0
O=C(NC(=S)Nc1ccccc1N1CCCC1)c1cccs1	0	15.8µM	4.47µM	0	16.4µM	14.6µM
SMILES	ELG1 repair inh	VP16 counter	RORg inh	IL1B secr inh	TDP1 cell CPT	DT40 TDP1 no CPT
COC(=O)c1ccccc1NC(=O)c1ccc2c(c1)CCN2S(C)(=O)=O	-	-	-	-	?	0
CSc1ccccc1C(=O)NCC1Cc2cc(F)cc(-c3cnccn3)c2O1 (stereo not drawn)	-	-	-	-	20.6µM	?
CC1(C)Nc2cccc3cccc(c23)N1	-	-	-	0	?	16.4µM
CNS(=O)(=O)c1ccc(NC(=O)c2cc(-c3ccncc3)nc3ccc(Cl)cc23)cc1	0	0	0	0	0	0
CC1CN=C2C(C(=O)Nc3ccccc3)=C(O)CC(c3ccccc3)N21 (stereo not drawn)	0	0	?	0	?	23.1µM
Cc1ccc(S(=O)(=O)CNC(=S)c2ccc3ccccc3c2)cc1	0	?	11µM	?	?	18µM
C[C@@H]1C[C@](C)(C(=O)c2ccc3c(c2)OCO3)C=C1c1ccc2c(c1)OCO2	-	0	0	-	-	-
CC(C)(C)NS(=O)(=O)c1ccc2nc(NC(=O)Cc3cccs3)sc2c1	0	0	?	0	?	15µM
O=C(O)C(Cc1ccc(OS(=O)(=O)Cc2ccccc2)cc1)NS(=O)(=O)Cc1ccccc1 (stereo not drawn)	-	-	-	0	0	0
CCOc1ccc(NC(=O)CC2Nc3cccc4cccc(c34)NC2=O)cc1 (stereo not drawn)	-	-	-	-	?	16.4µM
CN1CCN(c2ccc(-c3cc(NC=O)c4ncc(-c5ccccc5)n4c3)cc2)CC1	-	-	-	0	20.6µM	16.4µM
COc1ccccc1Nc1nc(N)nc(CSC(=S)N2CC(C)CC(C)C2)n1 (stereo not drawn)	?	25µM	?	0	?	?
Cc1nn(-c2ccc(N3CCCCC3)nn2)c(C)c1CCC(=O)NCc1ccc(Cl)cc1	-	-	-	-	?	26µM
O=C(Nc1nc(-c2ccc(F)cc2)cs1)C1CCN(C(=O)c2ccc(F)cc2)CC1	18.3µM	-	-	-83.6	6.51µM	5.8µM
Cc1nc2c3ccccc3nc(NNC(=O)CCC(=O)N3CCN(c4cccc(C(F)(F)F)c4)CC3)n2n1	-	-	-	-	20.6µM	23.1µM
CCCN(CC(=O)Nc1ccc(C)cc1Br)CC(=O)Nc1ccc(F)c(F)c1F	?	?	0	0	?	18µM
COc1ccc(CC(=O)NCCc2csc(-c3cccc(F)c3)n2)cc1OC	-	-	-	-	0	?
COc1cc2c(cc1OC)CN(CC(=O)Nc1ccccc1SC)CC2	?	0	0	0	?	23µM
O=C(NNC(=O)c1csc(-c2cnccc2C(F)(F)F)n1)c1ccc(C(F)(F)F)cc1	?	?	?	0	?	16µM
COc1ncc(C2=CC(=O)CC(C)(C)C2)cn1	0	-	-	0	0	0
Cc1ccccc1-c1nc(N(C)C)c2ccccc2n1	-	0	0	-	0	0
CC(C)C(=O)Nc1ccc(C(=O)CN2C(=O)NC3(CCOc4ccccc43)C2=O)cc1 (stereo not drawn)	?	-	-	0	?	?
COc1ccc(C(=O)Nc2ccc(N3CCOCC3)cc2)cc1S(=O)(=O)NC1CCCC1	?	0	0	0	0	0
O=C(Nc1ccc2c(c1)OCO2)N1CCN(C/C=C/c2ccccc2)CC1	0	-	0[0.365 µM]	0	0	0
O=C(Nc1ccc(N2CCCCC2)cc1)c1ccccc1	?	?	3.5µM	?	?	0
CC(N)(COP(=O)(O)O)C(=O)O (stereo not drawn)	-	-	-	-	0	0
